Measurements from PubChem BioAssay (NCATS).
Records with an inconclusive call do not appear. Entries that show only a call come without a potency. The source made the active and inactive calls. Unless noted, calls follow the shape of the dose curve; as a rule, active = well fitted curve in the direction sought with a large enough effect; inconclusive = small, poorly fitted or top-dose-only effect, or another doubt; inactive = no such curve, though single readings can be large; an effect the other way counts as inactive or inconclusive.

Tests used:
[1] = target: Peptidyl-prolyl cis-trans isomerase NIMA-interacting 1 (Homo sapiens) (UniProt Q13526); experiment: qHTS Validation Assay to Find Inhibitors of Pin1 (AID 504536; active = well fitted inhibition curve with a large enough effect in the polarisation, with a control signal flat, not every such curve was filed as active; the % refers to the polarisation; also: potency is read from the fitted curve at half-maximal effect)
Method in brief: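 Fluorescence polarization competition: compounds (titration) displace HiFluor-488-labeled Pin1-1b peptide from Pin1 (0.3 uM final) in pH 7.5 HEPES buffer with DTT, 10 min at room temperature; %Activity normalized to no-enzyme wells, curves fitted.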

[2] = target: Phosphoglycerate kinase, glycosomal (Trypanosoma brucei brucei) (UniProt P07378); experiment: qHTS Validation Assay to Find Inhibitors of Phosphoglycerate Kinase (AID 504547)
Method in brief: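 Substrate/PGK mix plus compound; reaction started with GAPDH (100nM final) to form 1,3-BPG; 60 min RT; Kinase-Glo Plus 10 min; luminescence. TEA 100mM pH 7.6, MgCl2 5mM, Tween-20 0.01%.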

[3] = target: phosphoglycerate mutase (Leishmania major) (UniProt Q4Q090); experiment: qHTS Validation Assay to Find Inhibitors of Phosphoglycerate Mutase (AID 504548); conditions: Potency: inhibition qHTS; also: series mostly up to about 58 µM
Method in brief: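 Luminescent end-point read-out via Kinase-GloPlus after a 10-minute development. Reaction: 1.25nM Leishmania major PGAM with substrate and compound, 45 minutes at room temperature in TEA buffer (pH 7.6) with MgCl2 and Tween-20.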

[4] = target: Ubiquitin carboxyl-terminal hydrolase 1 (Homo sapiens) (UniProt O94782); experiment: Inhibitors of USP1/UAF1: Pilot qHTS (AID 504865); also: nearly all actives have a fitted effect of over 35% in size; also: potency is read from the fitted curve at half-maximal effect
Method in brief: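 Enzyme-free wells gave the negative control, while test wells held 1nM USP1/UAF1 preincubated with compound for 15 min at room temperature. Ub-Rho at 150nM final started the reaction, and fluorescence at 480/540 nm was recorded kinetically.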

[5] = qHTS for Inhibitors of ATXN expression: Validation of Cytotoxic Assay (AID 588349)
Method in brief: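 HEK293 cells treated with titrated compound for 72 hr at 37 degrees C; viability read as intracellular ATP by CellTiter Glo luminescence.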

[6] = qHTS for Inhibitors of ATXN expression: Validation (AID 588378); also: series mostly up to about 57 µM; nearly all actives have a fitted effect of over 75% in size
Method in brief: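 After a 2 h attachment and 24 h compound incubation, HEK293-ATXN2-FFLuc wells are read for fluorescence at 405 nm excitation/525 nm emission as a viability measure, then for Bright-Glo luminescence reflecting ATXN2 expression.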

phosphoglycerate mutase (Leishmania major), sequence (Q4Q090 1-553): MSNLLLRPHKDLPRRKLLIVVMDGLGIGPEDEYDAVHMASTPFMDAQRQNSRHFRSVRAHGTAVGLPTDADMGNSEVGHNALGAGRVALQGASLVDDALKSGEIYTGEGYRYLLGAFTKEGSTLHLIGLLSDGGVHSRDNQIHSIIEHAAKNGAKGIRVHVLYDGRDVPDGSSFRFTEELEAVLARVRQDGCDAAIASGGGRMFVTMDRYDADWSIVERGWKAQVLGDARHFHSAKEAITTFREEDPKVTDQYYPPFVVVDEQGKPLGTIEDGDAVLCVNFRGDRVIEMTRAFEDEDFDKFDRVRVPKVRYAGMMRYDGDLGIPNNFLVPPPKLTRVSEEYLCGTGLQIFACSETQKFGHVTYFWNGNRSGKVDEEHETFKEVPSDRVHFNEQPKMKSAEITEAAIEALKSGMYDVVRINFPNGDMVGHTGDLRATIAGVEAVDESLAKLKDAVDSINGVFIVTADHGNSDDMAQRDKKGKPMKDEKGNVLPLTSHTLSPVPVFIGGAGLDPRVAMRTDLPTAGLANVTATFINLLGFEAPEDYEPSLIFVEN
Peptidyl-prolyl cis-trans isomerase NIMA-interacting 1 (Homo sapiens), sequence (Q13526 whole entry, looked up): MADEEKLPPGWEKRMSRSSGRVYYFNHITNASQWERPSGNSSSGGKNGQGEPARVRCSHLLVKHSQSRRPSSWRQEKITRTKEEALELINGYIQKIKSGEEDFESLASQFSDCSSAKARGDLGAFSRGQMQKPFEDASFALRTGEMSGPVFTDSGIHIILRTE
Ubiquitin carboxyl-terminal hydrolase 1 (Homo sapiens), sequence (O94782 whole entry, looked up): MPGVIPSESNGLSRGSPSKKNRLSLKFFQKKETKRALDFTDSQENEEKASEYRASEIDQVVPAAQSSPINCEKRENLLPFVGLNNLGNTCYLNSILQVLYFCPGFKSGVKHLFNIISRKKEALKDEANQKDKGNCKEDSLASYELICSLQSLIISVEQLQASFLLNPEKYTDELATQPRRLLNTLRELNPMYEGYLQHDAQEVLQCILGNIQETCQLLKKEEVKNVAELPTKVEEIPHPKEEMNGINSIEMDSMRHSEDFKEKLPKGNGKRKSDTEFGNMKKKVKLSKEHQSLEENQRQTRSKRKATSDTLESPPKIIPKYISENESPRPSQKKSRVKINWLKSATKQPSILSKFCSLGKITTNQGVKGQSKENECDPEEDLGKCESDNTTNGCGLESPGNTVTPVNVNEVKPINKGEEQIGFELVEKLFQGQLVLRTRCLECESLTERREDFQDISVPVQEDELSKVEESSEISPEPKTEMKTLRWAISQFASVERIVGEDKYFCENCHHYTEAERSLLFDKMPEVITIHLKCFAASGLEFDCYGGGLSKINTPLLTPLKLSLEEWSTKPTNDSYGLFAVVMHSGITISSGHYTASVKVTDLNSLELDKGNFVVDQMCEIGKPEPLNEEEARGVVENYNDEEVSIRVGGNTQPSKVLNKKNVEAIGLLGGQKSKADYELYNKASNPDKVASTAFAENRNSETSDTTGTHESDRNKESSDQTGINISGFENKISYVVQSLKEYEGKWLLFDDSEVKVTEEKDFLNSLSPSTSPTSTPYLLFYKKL
Phosphoglycerate kinase, glycosomal (Trypanosoma brucei brucei), sequence (P07378 whole entry, looked up): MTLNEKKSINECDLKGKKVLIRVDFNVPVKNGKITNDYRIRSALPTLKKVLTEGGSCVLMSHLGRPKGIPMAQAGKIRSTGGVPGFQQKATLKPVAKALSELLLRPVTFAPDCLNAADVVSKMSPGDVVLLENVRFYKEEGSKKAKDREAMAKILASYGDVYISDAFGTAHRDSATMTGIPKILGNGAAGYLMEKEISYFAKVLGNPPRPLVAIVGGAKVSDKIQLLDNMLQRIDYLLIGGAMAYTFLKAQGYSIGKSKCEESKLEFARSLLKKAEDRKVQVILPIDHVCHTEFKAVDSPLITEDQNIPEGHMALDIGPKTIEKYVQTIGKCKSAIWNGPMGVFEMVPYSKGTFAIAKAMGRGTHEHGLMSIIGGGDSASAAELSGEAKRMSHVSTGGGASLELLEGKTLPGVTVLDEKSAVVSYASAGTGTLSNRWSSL

| SMILES | Potency [1] | Potency [2] | Potency [3] | Potency [4] | Potency [5] | Potency [6] |
| --- | --- | --- | --- | --- | --- | --- |
| OC[C@H]1O[C@@H](n2cnc3c(Nc4ccccc4)ncnc32)[C@H](O)[C@@H]1O | inactive | inactive | inactive | inactive | inactive | inactive |
| CN1CC(=O)N/C1=N/C(=O)Nc1cccc(Cl)c1 | inactive | inactive | inactive | inactive | inactive | inactive |
| Cn1ncc(S(=O)(=O)Cc2ccccc2)c(Br)c1=O | inactive | inactive | inactive | 12.6 µM (active) |  |  |
| COc1ccc2c(c1)CCC1C2CC[C@@]2(C)C1CC[C@@H]2NCCCCCCN1C(=O)CCC1=O (stereo not given in full) | inactive | inactive | inactive | inactive |  |  |
| COc1cc(OC)c(/C=C2/C(=O)Nc3ccccc32)c(OC)c1 | inactive | inactive | inactive | inactive |  |  |
| CNc1ncnc2c1ncn2[C@@H]1O[C@H](CO)[C@@H](O)[C@H]1O | inactive | inactive | inactive | inactive | inactive | inactive |
| CC(=O)/C=C1\C(=O)N(C)c2ccccc21 | inactive | inactive | inactive | inactive |  |  |
| NC(=O)C1=CN(C2OC(COP(=O)(O)OP(=O)(O)OC[C@H]3O[C@@H](n4cnc5c(N)ncnc54)[C@H](OP(=O)(O)O)[C@@H]3O)C(O)C2O)C=CC1 (stereo not given in full) | 5.36 µM (active) | inactive | inactive | inactive | inactive | inactive |
| CCNC(=O)[C@H]1O[C@@H](n2cnc3c(N)nc(NCCc4ccc(CCC(=O)O)cc4)nc32)[C@H](O)[C@@H]1O | inactive | inactive | inactive | inactive | inactive | inactive |
| CCCCCCCCCCCCCCCC(=O)NCC(COP(=O)([O-])OCC[N+](C)(C)C)OCC (stereo not given) | inactive | inactive | inactive | 79.4 µM (active) |  |  |
